Among the test systems are NCI-H23 lung; NCI-H226 lung; NCI-H322M lung; HOP-62 NSCLC; NCI-H460 lung; HOP-92 NSCLC; NCI-H522 lung; A549/ATCC NSCLC; 786-0 renal; COLO 205 colon; DU-145 prostate; K-562 leukemia; MALME-3M melanoma; MDA-MB-231 breast; RXF 393 renal; SF-268 CNS; SF-295 CNS; SF-539 CNS; UACC-257 melanoma; M14 melanoma.
What all share (assay): NCI-60 one-dose screen, 48 h (100 = growth as untreated, 0 = no growth, -100 = all killed)
Details in all cases: 10 µM unless noted

Our source for the growth values is PubChem BioAssay (NCI).

About 83,000 compounds went through this panel and 20% of them were active in at least one assay; those are over-represented in the sample as a whole.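 Cells were grown in 96-well plates and exposed to the test compound at a single concentration for 48 hours; results are reported as percent growth, with values below 10 considered active.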 Values without a mark were called inactive. Active and inactive are the calls of the source.

Turning to `Cc1cccc(OCC(O)CN2CCN(c3ccc(Cl)cc3)CC2)c1` (stereo not given), the growth with NCI-H23 lung was 95.2%; in the experiment on NCI-H226 lung, 112%; with NCI-H322M lung, 125%; in the experiment on HOP-62 NSCLC, 118%; in the experiment with NCI-H460 lung, 108%; in the experiment with HOP-92 NSCLC, 80%. The growth in the experiment with NCI-H522 lung is 109%; in the experiment on A549/ATCC NSCLC it was 98.5%; with 786-0 renal, 96.5%; in the experiment on COLO 205 colon, 96.7%; in the experiment on DU-145 prostate, 113%; in the experiment with K-562 leukemia, 96.9%. Besides, the growth in the experiment with MALME-3M melanoma was 153%; with MDA-MB-231 breast, 98.7%; in the experiment with RXF 393 renal, 118%; in the experiment on SF-268 CNS, 99.4%; with SF-295 CNS, 94.5%; in the experiment on SF-539 CNS, 104%. The growth in the experiment with UACC-257 melanoma was 108%; with M14 melanoma, 94.7%.
Turning to `CN(C(=O)NCc1cccc(F)c1Cl)[C@H](COC(=O)Nc1cc2ccccc2cn1)CC(O)CO` (stereo not given in full), the growth was 96.5% in the experiment with NCI-H23 lung; 92.7% with NCI-H226 lung; 86.4% in the experiment with NCI-H322M lung; 64.8% in the experiment on HOP-62 NSCLC; 100% in the experiment with NCI-H460 lung; 28% with HOP-92 NSCLC. For the same compound, the growth with NCI-H522 lung is 84.5%; in the experiment on A549/ATCC NSCLC, 80.9%; with 786-0 renal it was 68%; in the experiment with COLO 205 colon, 111%; in the experiment with DU-145 prostate, 94.4%; in the experiment on K-562 leukemia, 91.5%. The growth was 100% in the experiment with MALME-3M melanoma; 46.8% with MDA-MB-231 breast; 84.8% in the experiment on RXF 393 renal; 49.8% in the experiment on SF-268 CNS; 69.7% in the experiment with SF-295 CNS; 37% with SF-539 CNS. In addition, the growth in the experiment on UACC-257 melanoma was 102%; in the experiment with M14 melanoma it was 98.8%.
In the case of `COc1ccc(C(=O)C[C@]2(O)C(=O)Nc3c(Cl)ccc(Cl)c32)cc1`, the growth with NCI-H23 lung is 44.3%; with NCI-H226 lung it was 58.8%; in the experiment on NCI-H322M lung, 47.5%; in the experiment on HOP-62 NSCLC, 40.4%; with NCI-H460 lung, 10.1%; with HOP-92 NSCLC, 62.1%. Also, the growth with NCI-H522 lung was 13.4%; in the experiment on A549/ATCC NSCLC, 53.4%; with 786-0 renal it was 55.9%; with COLO 205 colon, 7.6% (active); in the experiment with DU-145 prostate it was 21.7%; in the experiment with K-562 leukemia, 13.6%. In addition, the growth with MALME-3M melanoma is 51.1%; in the experiment on MDA-MB-231 breast, 49%; in the experiment with RXF 393 renal, -3.05% (active); with SF-268 CNS it was 61.9%; in the experiment on SF-295 CNS it was 4.67% (active); in the experiment on SF-539 CNS, -11.6% (active). Further, the growth in the experiment with UACC-257 melanoma was 63.9%; with M14 melanoma, 5.9% (active).
With `O=C(Nc1ccc(Cl)cc1F)c1cc(Cl)ccc1O`, the growth with NCI-H23 lung was -20% (active); in the experiment on NCI-H226 lung, -9.16% (active); in the experiment on NCI-H322M lung it was -11.1% (active); in the experiment with HOP-62 NSCLC, 7.55% (active); with NCI-H460 lung it was -5.39% (active); in the experiment on HOP-92 NSCLC, -21.7% (active). The growth was -3.15% (active) in the experiment on NCI-H522 lung; 7.91% (active) in the experiment with A549/ATCC NSCLC; -0.322% (active) with 786-0 renal; 22.2% in the experiment on COLO 205 colon; 12.5% in the experiment on DU-145 prostate; 4.51% (active) in the experiment with K-562 leukemia. Further, the growth in the experiment with MALME-3M melanoma is -32.2% (active); in the experiment on MDA-MB-231 breast it was -34.5% (active); with RXF 393 renal, -12.7% (active); in the experiment with SF-268 CNS it was 7.67% (active); in the experiment on SF-295 CNS it was -69.5% (active); in the experiment with SF-539 CNS, 4.82% (active). Also, the growth was -17.9% (active) in the experiment on UACC-257 melanoma and -12.3% (active) in the experiment with M14 melanoma.
For `OC(COc1ccccc1)CN1CCN(c2ccc(Cl)cc2)CC1` (stereo not given), the growth is 95% in the experiment on NCI-H23 lung; 95.3% with NCI-H226 lung; 115% with NCI-H322M lung; 123% in the experiment with HOP-62 NSCLC; 105% in the experiment with NCI-H460 lung; 80.5% in the experiment on HOP-92 NSCLC. Besides, the growth with NCI-H522 lung is 98.3%; in the experiment on A549/ATCC NSCLC, 87.1%; with 786-0 renal, 102%; in the experiment on COLO 205 colon, 99.3%; in the experiment with DU-145 prostate it was 110%; in the experiment on K-562 leukemia it was 73.8%. For the same compound, the growth was 128% in the experiment on MALME-3M melanoma; 94% with MDA-MB-231 breast; 113% in the experiment with RXF 393 renal; 99.4% in the experiment on SF-268 CNS; 111% with SF-295 CNS; 116% in the experiment on SF-539 CNS. Also, the results for the growth with UACC-257 melanoma and in the experiment on M14 melanoma were 87.7% and 101%, respectively.
In the case of `Oc1ccc(C#CCOc2ccccc2)cc1CNCCN(Cc1ccccn1)Cc1ccccn1`, the growth in the experiment on NCI-H23 lung is 16.7%; in the experiment with NCI-H226 lung, 8.23% (active); in the experiment with NCI-H322M lung, 13.6%; with HOP-62 NSCLC it was 13.3%; in the experiment on NCI-H460 lung it was 5.58% (active); with HOP-92 NSCLC, 42.5%. The growth in the experiment on NCI-H522 lung is 9.5% (active); in the experiment on A549/ATCC NSCLC, 8.12% (active); with 786-0 renal it was 5.55% (active); in the experiment with COLO 205 colon it was 13%; with DU-145 prostate it was 28.6%; with K-562 leukemia, 8.65% (active). Moreover, the growth is 25.2% in the experiment on MALME-3M melanoma; 47% in the experiment with MDA-MB-231 breast; 16% in the experiment on RXF 393 renal; 13% with SF-268 CNS; 4.52% (active) in the experiment with SF-295 CNS; 11.3% with SF-539 CNS. In addition, the growth in the experiment on UACC-257 melanoma was 15.4%; in the experiment with M14 melanoma, 6.22% (active).
As for `CC(C)n1cnc2c(Nc3cccc(Cl)c3)nc(N[C@H]3CCCC[C@@H]3N)nc21`, the growth in the experiment on NCI-H23 lung was 61.7%; with NCI-H226 lung, 68.6%; with NCI-H322M lung, 66.4%; with HOP-62 NSCLC, 42.8%; in the experiment with NCI-H460 lung, 45.7%; with HOP-92 NSCLC, 26.8%. The growth was 38.7% with NCI-H522 lung; 55.7% with A549/ATCC NSCLC; 45.7% in the experiment on 786-0 renal; 26.4% in the experiment on COLO 205 colon; 49.7% with DU-145 prostate; 35.5% in the experiment on K-562 leukemia. Besides, the growth in the experiment on MALME-3M melanoma was 45.5%; in the experiment on MDA-MB-231 breast, 32.6%; in the experiment on RXF 393 renal it was 53.2%; with SF-268 CNS, 46.5%; with SF-295 CNS it was 76.3%; with SF-539 CNS, 71.3%. Besides, the results for the growth in the experiment on UACC-257 melanoma and in the experiment on M14 melanoma were 64.1% and 40.9%, respectively.
Take `CCCCCCNC(=O)Oc1ccc(/C(=C(\C)c2ccc(OC)cc2)c2ccc(OCCN3CCCCC3)cc2)cc1`: the growth is 64.6% in the experiment with NCI-H23 lung; 95.6% in the experiment on NCI-H226 lung; 90.3% in the experiment with NCI-H322M lung; 72% in the experiment with HOP-62 NSCLC; 52.7% in the experiment on NCI-H460 lung; 67.6% with HOP-92 NSCLC. Also, the growth in the experiment on NCI-H522 lung is 72.7%; with A549/ATCC NSCLC it was 61.7%; in the experiment on 786-0 renal, 41.7%; in the experiment on COLO 205 colon it was 16.3%; in the experiment with DU-145 prostate, 79.7%; in the experiment with K-562 leukemia, 6.45% (active). The growth with MALME-3M melanoma was 34.8%; in the experiment with MDA-MB-231 breast, 73.6%; with RXF 393 renal it was 47.2%; in the experiment on SF-268 CNS, 71.8%; with SF-295 CNS, 33.3%; with SF-539 CNS it was 27.1%. In addition, the growth was -1.88% (active) in the experiment on UACC-257 melanoma and -37% (active) in the experiment with M14 melanoma.
